# Source: the supplement of paper PMC9942566
# ± gives the standard deviation of the averaged measurements.
# System: Serratia marcescens K904 PosmB-luxCDABE reporter (pMQ747)
# Assay: PosmB-lux reporter fold induction (RLU/OD600 relative to no-compound control), highest over Biolog concentrations; higher = stronger Rcs reporter activation
# Conditions: wild type K904; 4 h
# Experimental: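 Serratia marcescens K904 (wild type) or its isogenic ΔrcsB mutant, carrying the Rcs-dependent PosmB-luxCDABE reporter plasmid pMQ747, was grown in LB at OD600 0.1 in Biolog Phenotype MicroArray plates PM11-20 for 4 h at 30-32°C. Each compound is present at 3-4 proprietary concentrations (not stated); per the Fig. S1 legend the value given is the highest fold over those wells. Three independent trials.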
row,Structure (SMILES),PosmB-lux reporter fold induction
1,"CN1CCN(CCCN2c3ccccc3Sc3ccc(C(F)(F)F)cc32)CC1 [Trifluoperazine] (Biolog plate: PM13, well positions: G9-12)",1.34 ± 0.17
2,"OC(CCN1CCCCC1)(c1ccccc1)c1ccccc1 [pridinol] (Biolog plate: PM20, well positions: F9-12)",2.86 ± 0.61
3,"Nc1ccc(S(=O)(=O)Nc2nccs2)cc1 [Sulfathiazole] (Biolog plate: PM12, well positions: F5-8)",1.88 ± 0.029
4,"[Cl][Fe]([Cl])[Cl] [ferric chloride] (Biolog plate: PM16, well positions: G5-8)",0.898 ± 0.3
5,"O=C1OC(CN2CCOCC2)CN1/N=C/c1ccc([N+](=O)[O-])o1 (stereo not given) [Furaltadone] (Biolog plate: PM14, well positions: A5-8)",1.52 ± 0.2
